Source: PubChem BioAssay (Broad Institute)
Pf Dd2 inh – blocks growth of Plasmodium falciparum Dd2 parasites. P. falciparum Dd2 growth, SYBR Green, 72 h; hits give low values. activity change, % at 10 µM. 2.3% of 94,000 active. AID 1159554; in the data active means activity change below about -80%; inconclusive means no clear call, values can overlap the other calls
C diff HTS – blocks growth of Clostridium difficile; Clostridium difficile clinical isolate growth, OD600, 24 h; hits give low values; growth activity, negative = inhibition, % at 16 µg/mL (by protocol); 0.25% of 86,000 active; AID 1259249;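 active means mean growth activity at or below -80% and every replicate also at or below -80%; inconclusive means mean at or below -80% but some replicate above -80%; inactive means mean growth activity above -80%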;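 further: 0% = DMSO wells and -100% = levofloxacin 16 µg/mL wells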
T cruzi growth-1 – inhibitors of T. cruzi proliferation; T. cruzi beta-gal in NIH3T3, GalScreen luminescence, 90 h; inhibition, % at 8.34 µM; 5.9% of 77,000 active; AID 624255;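 active means mean inhibition above about 93%, with at least 55% of replicates each passing it, limit read from the data, passing the limit was not always enough; inconclusive means only one of those two conditions holds; inactive means neither condition holds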
T cruzi growth-2 – blocks T. cruzi growth in NIH3T3 host cells; AID 651739; shares compounds with T cruzi growth-1; 72% of 5,600 active; inhibition, % at 8.35 µM; T. cruzi beta-gal in NIH3T3, GalScreen luminescence, 90 h;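 active means mean replicate inhibition above about 95% and at least 55% of replicates individually reaching it, limit read from the data; inconclusive means only one of the two criteria is met; inactive means neither criterion is met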
T cruzi growth-3 – Trypanosoma cruzi proliferation inhibition; shares compounds with T cruzi growth-1; T. cruzi beta-gal in NIH3T3, GalScreen luminescence, 90 h; inhibition, % at 2.09 µM; 21% of 5,600 active;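 active means mean inhibition above about 95%, with at least 55% of replicates also reaching it, limit read from the data; inconclusive means meets just one of the two conditions; inactive means meets neither condition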;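 further: plate controls were neutral control median for no effect and positive control median for full effect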
3T3 cytotox – kills mouse NIH/3T3 fibroblasts; shares compounds with T cruzi growth-1; NIH/3T3 viability, CellTiter-Glo ATP luminescence, 90 h; cytotoxicity (signal decrease), % at 8.35 µM; 14% of 5,600 active; AID 651742;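 active means mean signal decrease across replicates above about 35% based on untreated-well scatter, with enough replicates individually passing, limit read from the data; inconclusive means no rule stated though some were filed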;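 further: 0% = median of neutral control wells and 100% = median of positive control wells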
3T3 cytotox 2 – NIH/3T3 (mouse) viability loss. NIH/3T3 viability, CellTiter-Glo ATP luminescence, 90 h. shares compounds with T cruzi growth-1. inhibition, % at 24.9 µM. 56% of 5,600 active;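 active means mean loss of cell viability signal at or above a set limit, and enough replicates individually reaching it; inconclusive means meets only the mean limit or only the replicate share; inactive means meets neither condition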;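 further: 0% = median of neutral control wells and 100% = median of positive control wells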
* marks the source's active call; other numbers are inactive results; u = inconclusive; x = no result given; ! = a repeat was not active. An excerpt weighted towards active compounds, which were near 6.8% of everything screened.

SMILES | Pf Dd2 inh | C diff HTS | T cruzi growth-1 | T cruzi growth-2 | T cruzi growth-3 | 3T3 cytotox | 3T3 cytotox 2
COc1ccc(S(=O)(=O)N(C)C[C@@H]2OCCCC[C@H](C)Oc3ccc(NS(=O)(=O)c4ccc(F)cc4)cc3C(=O)N([C@@H](C)CO)C[C@@H]2C)cc1 | -53 | 12 | 118* | 108* | 40 | -27 | -8
O=C(c1cnccn1)N1CC[C@@H]2[C@H](CO)Nc3ccc(-c4ccccc4F)cc3[C@@H]21 | -28 | -10 | 97 | x | x | x | x
C[C@@H]1CN([C@@H](C)CO)C(=O)c2cc(N(C)C)ccc2O[C@@H](C)CCCCO[C@@H]1CN(C)Cc1ccc2c(c1)OCO2 | -30 | 5 | 101*! | u | -25 | 0 | 11
Cc1noc(C)c1S(=O)(=O)Nc1ccc2c(c1)C(=O)N([C@@H](C)CO)C[C@@H](C)[C@@H](CN(C)C(=O)NC1CCCCC1)O2 | 21 | 3 | -128 | x | x | x | x
C[C@@H]1CCCCO[C@H](CN(C)S(=O)(=O)c2ccc(Cl)cc2)[C@@H](C)CN([C@@H](C)CO)C(=O)c2cc(NC(=O)C3CCCCC3)ccc2O1 | -81* | -1 | 108* | 112* | u | 7 | -21
C[C@H]1CN([C@@H](C)CO)S(=O)(=O)c2ccc(/C=C/c3ccccc3)cc2O[C@H]1CN(C)CC1CC1 | -84* | 19 | 103* | 106* | 74 | 33 | 105*
Cc1cccc(S(=O)(=O)N2CCCCN3[C@@H](CO)[C@@H](c4ccc(-c5cccnc5)cc4)[C@@H]3C2)c1 | -57 | -10 | 55 | x | x | x | x
COCC(=O)Nc1ccc2c(c1)OC[C@@H](C)N(Cc1cc(F)ccc1F)C[C@@H](C)[C@H](OC)CN(C)C2=O | -71 | x | 47 | x | x | x | x
C[C@@H]1CN([C@@H](C)CO)C(=O)c2cc(C#CCN(C)C)cnc2O[C@@H]1CN(C)Cc1ccc(-c2ccccc2)cc1 | x | 20 | 112* | 110* | 107* | 47* | 105*
C[C@@H]1CN([C@H](C)CO)C(=O)c2cccc(NC(=O)c3ccncc3)c2O[C@@H]1CN(C)C(=O)NC1CCCCC1 | 18 | -1 | -3 | x | x | x | x
Cc1noc(C)c1NC(=O)N(C)C[C@@H]1Oc2c(NC(=O)Nc3ccc4c(c3)OCO4)cccc2C(=O)N([C@H](C)CO)C[C@H]1C | 14 | 0 | 96 | x | x | x | x
CC(C)C#Cc1ccc2c(c1)O[C@H](CN(C)Cc1ccccn1)[C@@H](C)CN([C@@H](C)CO)S2(=O)=O | -60 | 21 | u | 107* | 79 | 0 | 78*
CO[C@H]1CN(C)C(=O)c2ccc(NC(=O)C3CC3)cc2OC[C@@H](C)N(C(=O)c2cccnc2)C[C@@H]1C | -1 | x | 109* | -18 | -18 | -12 | -4
COc1ccc(NC(=O)N2C[C@H]3[C@@H](c4ccccc42)[C@H](CO)N3Cc2ccccn2)cc1 | 10 | 2 | -25 | x | x | x | x
OC[C@H]1[C@@H](c2ccccc2)C2(CN(CC3CC3)C2)N1Cc1nccs1 | -10 | 5 | x | x | x | x | x
CN1CCCCN2[C@H](CO)[C@H](c3ccc(-c4cccnc4)cc3)[C@H]2C1 | 1 | -8 | 88 | x | x | x | x
C[C@@H]1CN([C@@H](C)CO)C(=O)c2cc(NC(=O)Nc3cccc4ccccc34)ccc2O[C@@H](C)CCCCO[C@@H]1CN(C)Cc1ccc(C(F)(F)F)cc1 | -88* | 3 | u | 107* | 111* | 2 | 20
Cc1ccc(S(=O)(=O)Nc2ccc3c(c2)C(=O)N([C@@H](C)CO)C[C@@H](C)[C@@H](CN(C)C(=O)c2ccncc2)OCCCC[C@@H](C)O3)cc1 | -5 | x | 67 | x | x | x | x
CCC(=O)N1CCCCN2[C@H](CO)[C@H](c3ccc(C#Cc4ccccc4F)cc3)[C@H]2C1 | -29 | -14 | 78 | x | x | x | x
COc1ccc(S(=O)(=O)Nc2ccc3c(c2)C(=O)N([C@H](C)CO)C[C@@H](C)[C@H](CN(C)C(=O)Nc2ccc(C(F)(F)F)cc2)O3)cc1 | 12 | -9 | -8 | x | x | x | x
COc1ccccc1NC(=O)N1CCCCN2[C@H](CO)[C@H](c3ccc(-c4ccccc4)cc3)[C@H]2C1 | -53 | 60 | 108* | 108* | 74 | 23 | 105*
C[C@H](CO)N1C[C@H](C)[C@@H](CN(C)Cc2cccnc2)Oc2cc(C#CCN(C)C)ccc2S1(=O)=O | -49 | 1 | 104* | 103* | 104* | 23 | 21
O=C(C[C@@H]1CC[C@@H](NC(=O)CC2CC2)[C@@H](CO)O1)NCc1ccccc1 | -8 | 3 | x | x | x | x | x
O=C(C[C@H]1CC[C@H]2[C@@H](COC[C@H](O)CN2C(=O)Nc2ccc(Cl)c(Cl)c2)O1)NCc1ccncc1 | -7 | -97*! | 153* | 110* | 24 | -2 | 18
C[C@@H]1CN([C@H](C)CO)C(=O)c2cc(NS(=O)(=O)c3cn(C)cn3)ccc2O[C@@H]1CN(C)S(=O)(=O)c1cn(C)cn1 | 12 | x | 29 | x | x | x | x
SMILES | Pf Dd2 inh | C diff HTS | T cruzi growth-1 | T cruzi growth-2 | T cruzi growth-3 | 3T3 cytotox | 3T3 cytotox 2
Cc1cccc(S(=O)(=O)N2CCCCN3[C@H](C2)[C@@H](c2ccc(-c4cccnc4)cc2)[C@@H]3CO)c1 | -78 | -2 | 74 | x | x | x | x
COCC(=O)Nc1ccc2c(c1)C(=O)N(C)C[C@H](OC)[C@@H](C)CN(Cc1ccncc1)[C@@H](C)CO2 | 17 | x | 29 | x | x | x | x
Cc1ccccc1-c1ccc([C@@H]2[C@H](CO)N3CCCCN(S(=O)(=O)Cc4ccccc4)C[C@@H]23)cc1 | -72 | -42 | 33 | x | x | x | x
CC(C)(C)[S@](=O)N1Cc2cc(C(=O)N3CCCCC3)nc(-c3cccc(-c4ccc(C#N)cc4)c3)c2[C@@H]1CCO | -22 | x | 101* | 107* | 75 | 14 | 18
C[C@H]1CCCCO[C@@H](CN(C)C(=O)C2CCCCC2)[C@@H](C)CN([C@@H](C)CO)C(=O)c2cc(NC(=O)Nc3ccc(C(F)(F)F)cc3)ccc2O1 | -89* | 1 | 120* | 96* | 115* | -13 | 7
CN1C(=O)c2cc(NC(=O)NCc3ccccc3)ccc2OC[C@H]2O[C@H](CC(=O)O)CC[C@H]21 | 2 | 4 | -15 | x | x | x | x
COc1ccc(S(=O)(=O)N(C)C[C@@H]2OCCCC[C@@H](C)Oc3ccc(NC(=O)Nc4ccc(F)cc4)cc3C(=O)N([C@H](C)CO)C[C@@H]2C)cc1 | -80 | 8 | 52 | x | x | x | x
